HT1080 IDH1KD tx: qHTS for induction of synthetic lethality in tumor cells producing 2HG: qHTS for the HT-1080-IDH1KD cell line. AID 686971, 2013. actives 2% (n = 360,000). Potency, µM (highest dose often 46.1 µM), for the others: at the top dose activity, negative = toxicity, actives largely listed as cytotoxic. HT-1080 IDH1 knockdown viability, ATP luminescence, 48 h;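 further: 0% = DMSO wells and -100% = cell-free medium wells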
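Assay cells: HT-1080 with IDH1 knockdown, 750 per well, RPMI/5% FBS. Exposure: 48 h at 37 °C following 2 h pre-incubation. Read: CellTiter-Glo luminescence; fitted concentration-response, curve class assigned.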
DT40 TDP1 no CPT: qHTS for Inhibitors of human tyrosyl-DNA phosphodiesterase 1 (TDP1): qHTS in cells in absence of CPT; DT40 Tdp1-/- hTDP1 cells, no CPT, ATP luminescence, 48 h; Potency, µM (doses to about 46.2 µM), for inactives: at the top dose activity change, negative = growth inhibition, actives largely listed as inhibitors; actives 15% (n = 420,000); further: on the % scale 0 is the no-effect control and ±100 the full control effect; nearly all actives have a fitted effect of over 55% in size
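Readout: luminescence from CellTiter-Glo after 30 min in the dark at RT. Cells: DT40 Tdp1-/- with stable hTDP1, 400/well. Exposure: compounds alone, ≥48 hr, 37 °C.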
HT1080NT lethal: qHTS for induction of synthetic lethality in tumor cells producing 2HG: qHTS for the HT-1080-NT fibrosarcoma cell line; AID 686970, 2013; actives 1.6% (n = 360,000); HT-1080-NT fibrosarcoma viability, CellTiter-Glo ATP luminescence, 48 h; Potency, µM (top dose mostly 46.1 µM), for the others: at the highest dose activity, negative = less viability, actives largely listed as cytotoxic;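 further: NT is the 2HG producing partner of a matched IDH1 knockdown line; 0% = DMSO-treated cells and -100% = media-only wells without cells; nearly all actives have a fitted effect of over 55% in size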
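Viability of the 2HG-overproducing fibrosarcoma line after 48 hours of compound exposure at 37 degrees C was determined by luminescence with CellTiter-Glo, and concentration-effect curves were then fitted and categorized.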
TGFb SMAD3 inh: qHTS for Inhibitors of TGF-b | Potency, µM (doses to about 46.1 µM), for inactives: top-dose activity, negative = inhibition, hits mostly inhibitors | actives 1.2% (n = 410,000) | HepG2 CAGA-GFP TGF-b/SMAD3 reporter, GFP fluorescence, 18 h; TGF-beta stimulated, 500 pg/mL final; further: on the % scale 0 is the no-effect control and ±100 the full control effect; nearly all actives have a fitted effect of over 65% in size
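GFP signal (ex488/em500-530) from TGF-beta-stimulated HEPG2 CAGA-GFP cells, 500 pg/mL final, 18 h at 37 degrees C in DMEM plus 1% FBS, normalized to unstimulated and DMSO-stimulated controls.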
DT40 TDP1 CPT: qHTS for Inhibitors of human tyrosyl-DNA phosphodiesterase 1 (TDP1): qHTS in cells in presence of CPT. chicken DT40 Tdp1-/-;hTDP1 cells + 20 nM CPT, ATP luminescence, 48 h. Potency, µM (series often up to 46.2 µM), for inactives: at the highest dose activity change, negative = growth inhibition, hits mostly inhibitors. actives 12% (n = 420,000). AID 686979, 2013; further: on the % scale 0 is the no-effect control and ±100 the full control effect; nearly all actives have a fitted effect of over 55% in size
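Cell growth measured by CellTiter-Glo luminescence after a minimum 48 h, 37 C compound exposure with 20 nM CPT in Tdp1-knockout DT40 cells stably expressing hTDP1, seeded 400/well; qHTS titration format.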
HepG2 tox: qHTS for Inhibitors of TGF-b: Cytotox Counterscreen; HepG2 CAGA-GFP viability, ATP luminescence, 18 h; actives 0.76% (n = 410,000); Potency, µM (series often up to 46.1 µM), for inactives: at the top dose activity change, negative = cytotoxicity, hits mostly cytotoxic
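HepG2 CAGA-GFP cells (1000/well, DMEM with 1% FBS) received compound, then TGF-beta at 500 pg/mL final, and were incubated 18 hours at 37 degrees C. Viability was read by CellTiter-Glo luminescence. Media-only wells were set as complete cell-killing and DMSO as no toxicity.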
The depositor's hits bear a star; ? = inconclusive; . = not tested or not shown; [ ] = another dose, or the depositor's remark. In the library only some 17% were active in any assay of this set; here they are far more common. The call rests on the fitted dose curve; in most records, active means well fitted curve in the direction sought with a large enough effect; inconclusive means small, poorly fitted or top-dose-only effect, or another doubt; inactive means no such curve, though single readings can be large; an effect the other way counts as inactive or inconclusive. Potency means the concentration at half of the fitted maximal effect.

SMILES	HT1080 IDH1KD tx	DT40 TDP1 no CPT	HT1080NT lethal	TGFb SMAD3 inh	DT40 TDP1 CPT	HepG2 tox
CC(C)NC(=O)N(C)C[C@H]1Oc2cc(C#Cc3ccc(F)cc3)ccc2S(=O)(=O)N([C@H](C)CO)C[C@H]1C	-11.3%	?	-4.3%	-6.0%	23.1µM*	-29.7%
CC(C)(C)n1ncc2c(=O)n(Cc3ccc(C#N)cc3)cnc21	.	.	.	-14.0%	.	-28.8%
COCCn1c(SCc2ccc(C(=O)OC)o2)nc2ccccc2c1=O	6.9%[9.24 µM]	20.6µM*	?	-17.9%	?	-51.6%
CC(C)(C)c1nc(N2CCN(C(=O)c3ccco3)CC2)c2nnn(Cc3ccccc3)c2n1	?	20.6µM*	?	?	?	-85.3%
N#Cc1ccc(-c2nc3ccc(Br)cn3c2Cc2cccc(Cl)c2)cc1	-19.5%	20.6µM*	-9.5%	-26.8%	?	-34.8%
C[C@H](CO)N1C[C@H](C)[C@@H](CN(C)C(=O)Nc2ccc(F)cc2)Oc2cc(Br)ccc2S1(=O)=O	-2.1%	?	-4.7%	0.7%	?	-20.3%
Cc1ccc(C2CC(=O)C=C(O)C2)cc1 (stereo not drawn)	17.7%	-15.1%	14.8%	-0.4%	-5.6%	7.4%
COc1ccc(S(=O)(=O)NCC(c2ccco2)N2CCN(c3ccc(F)cc3)CC2)cc1 (stereo not drawn)	.	?	.	0.0%	?	-14.8%
O=C(CNS(=O)(=O)c1ccc(Br)s1)NCCc1ccc(Cl)cc1	-4.2%	?	4.1%	1.4%	-15.0%	-32.3%
S=c1[nH]nc(-c2ccc(Cl)cc2Cl)n1-c1ccc(Cl)cc1	-4.3%	0.5%	-0.2%	8.6%	29.0%	-1.7%
C=C1C(=O)[C@]23C[C@H]1CCC2[C@@]1(C)C(C[C@@H]3O)[C@](C)(C(=O)OC)CC[C@@H]1OC(C)=O (stereo partly drawn)	1.16µM*	0.92µM*	2.59µM*	1µM*	0.82µM*	5.62µM*
CC(=O)Oc1ccc(C(=O)Nc2ccc3c(c2)OCCO3)cc1	?	13µM*	?	19.6%	14.6µM*	-61.1%
C[C@H]1CN([C@@H](C)CO)C(=O)c2cccc(NC(=O)Nc3ccc(C(F)(F)F)cc3)c2O[C@@H]1CN(C)Cc1ccc(Cl)c(Cl)c1	?	3.66µM*	?	?	3.26µM*	12.6µM*
Cc1ccc(C)c(N2CCN(C(=O)CCCCCn3c(=O)[nH]c4ccccc4c3=O)CC2)c1	.	?	.	13.4%	?	-0.1%
O=C(NC1CCCCC1)C1CCC(=O)N(Cc2cccc(C(F)(F)F)c2)C1 (stereo not drawn)	-1.6%	-29.1%	2.7%	-11.7%	-8.3%	2.2%
CC(=O)N1CCC2(CCCN(c3ccc(-c4ccccc4)cc3)C2)CC1	.	16.4µM*	.	.	?	.
CCOc1ccc(S(=O)(=O)NCCc2csc3nc(-c4ccc(OC)c(OC)c4)nn23)cc1	.	?	.	-12.7%	?	-14.0%
CCOC(=O)C1(Cc2cccc(Cl)c2)CCCN(C(=O)C(C)(C)C)C1 (stereo not drawn)	-1.0%	?	11.5%	-15.1%	?	-1.1%
Cc1ccc(S(=O)(=O)NC(CC(C)C)C(=O)NCC(c2ccco2)N2CCCCC2)cc1 (stereo not drawn)	?	?	1.8%	1.4%	23.1µM*	-17.4%
CCOc1ccc(NC(=O)NCCCn2c(C)nc3cc(C)c(C)cc32)cc1	-0.5%	?	1.4%	-19.7%	?	-24.3%
COc1ccc(C(=O)Nc2nnc(Cc3ccc(OC)c(OC)c3)s2)cc1	-9.1%	-18.8%	-13.3%	15.9%	-29.8%	-3.5%
CC[C@]12c3[nH]c4ccc(OC)cc4c3CCN1C(=O)C(CC(=O)NCc1ccc(OC)c(OC)c1)C[C@@H]2C(=O)N1CCN(C(=O)C2CC2)CC1 (stereo partly drawn)	6.4%	-15.1%	5.1%	-24.3%	-21.8%	-17.3%
Cc1ccc(-c2nnc(N3CCCCC3)c3ccccc23)cc1S(=O)(=O)NCC1CCCO1 (stereo not drawn)	?	20.6µM*	?	?	18.4µM*	-26.1%
O=S(=O)(Nc1cccc(-c2ccc(N3CCCCC3)nn2)c1)c1cccc(F)c1	.	-29.4%	.	-5.7%	-24.0%	-17.4%
Cc1cc(C(=O)N/N=C/c2ccc(O)c(O)c2O)c(C)n1-c1ccccc1	?	3.26µM*	?	-4.9%	4.61µM*	-24.5%
SMILES	HT1080 IDH1KD tx	DT40 TDP1 no CPT	HT1080NT lethal	TGFb SMAD3 inh	DT40 TDP1 CPT	HepG2 tox
O=C(c1cc(COc2ccc(-n3cncn3)cc2)on1)N1CCCC1	8.7%	-21.4%	19.2%	0.1%	-19.5%	7.8%
O=C(COC(=O)Cc1ccccc1F)NCCNC(=O)COC(=O)Cc1ccccc1F	9.9%	-0.9%	1.1%	19.8%	-4.4%	14.1%
COc1cccc(Nc2nc(N)nc(-c3oc4ccccc4c3C)n2)c1	7.94µM*	8.2µM*	10µM*	?	6.51µM*	-32.2%
CC(=O)N/N=C/c1ccc([N+](=O)[O-])o1	.	21.1µM*	.	.	?	.
Cc1ccc(NC(=O)COc2coc(CN3CCc4ccccc43)cc2=O)c(C)c1	5.7%	14.6µM*	16.4%	2.5%	?	-0.7%
COC(=O)c1cc(C)nc(Nc2nc(C(N)Cc3ccc(Cl)cc3)cs2)n1 (stereo not drawn)	?	?	-10.2%	-13.3%	?	-25.8%
CCCOc1ncnc2c1[nH]c1ccc(OC)cc12	-9.7%	8.2µM*	-18.1%	0.0%	6.51µM*	122.0%
CC(=O)Nc1ccc(S(=O)(=O)NCCC(=O)N2CCC(Cc3ccccc3)CC2)cc1	-10.3%	?	-4.0%	-26.0%	?	-6.1%
COc1ccc(C(=O)Oc2c(Sc3ccc(C)cc3)c(C)nn2C(C)(C)C)cc1OC	.	20.6µM*	.	?	?	-17.3%
Cc1c(CCC(=O)NCc2ccc(F)cc2)c(=O)oc2cc(O)ccc12	.	-20.1%	.	4.3%	-4.8%	-4.0%
Cc1cc(C)c(C(N)=O)c(Nc2ccc3c(c2)OCCO3)n1	5.9%	7.31µM*	10.4%	16.8%	?	-5.1%
CCC(C)Nc1nc(Cl)nc(N(C#N)CN2C(=O)c3ccccc3S2(=O)=O)n1 (stereo not drawn)	-23.3%	?	-19.6%	?	14.6µM*	-36.7%

Source: PubChem
